Records with an inconclusive call do not appear. The source made the active and inactive calls. Calls follow the shape of the dose curve; as a rule, active = well fitted curve in the direction sought with a large enough effect; inconclusive = small, poorly fitted or top-dose-only effect, or another doubt; inactive = no such curve, though single readings can be large; an effect the other way counts as inactive or inconclusive.
Columns and labels:
[1] = qHTS of pediatric cancer cell lines to identify multiple opportunities for drug repurposing: Primary screen for SK-N-MC cells (AID 1347093); also: potency is read from the fitted curve at half-maximal effect
Outline: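 Metabolically active cells were quantified by ATP-dependent luminescence (CellTiter-Glo, 15 min at room temperature) following 48 h treatment. Cells had been plated at 500-1,000 per well and settled for 5 h beforehand.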

[2] = qHTS of pediatric cancer cell lines to identify multiple opportunities for drug repurposing: Primary screen for U-2 OS cells (AID 1347096); also: nearly all actives have a fitted effect of over 50% in size
Outline: (§1)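 Cells (500-1,000/well) rested 5 h, then received compounds for 48 h; metabolically active cells were measured by CellTiter-Glo luminescence. Final concentrations spanned up to 46 µM (MIPE, 11-point) or 0.59 nM-46 µM (NPC, 8-point) in primary screens, 11-point in follow-ups.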

[3] = qHTS of pediatric cancer cell lines to identify multiple opportunities for drug repurposing: Primary screen for Saos-2 cells (AID 1347097); also: nearly all actives have a fitted effect of over 40% in size; also: potency is read from the fitted curve at half-maximal effect
Outline: (§2)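 Primary screen of approved and investigational compounds on cells in growth media at 37 degrees C, 5% CO2. MIPE set at 11-point and NPC set at 8-point dilutions; viability scored by ATP-based luminescence at 48 hours.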

[4] = qHTS of pediatric cancer cell lines to identify multiple opportunities for drug repurposing: Primary screen for SK-N-SH cells (AID 1347098); also: nearly all actives have a fitted effect of over 65% in size; also: potency is read from the fitted curve at half-maximal effect
Outline: as §1

[5] = qHTS of pediatric cancer cell lines to identify multiple opportunities for drug repurposing: Primary screen for LAN-5 cells (AID 1347100); also: potency is read from the fitted curve at half-maximal effect
Outline: as §1

[6] = qHTS of pediatric cancer cell lines to identify multiple opportunities for drug repurposing: Primary screen for OHS-50 cells (AID 1347103); also: nearly all actives have a fitted effect of over 40% in size; also: potency is read from the fitted curve at half-maximal effect
Outline: as §1

[7] = qHTS of pediatric cancer cell lines to identify multiple opportunities for drug repurposing: Primary screen for MG 63 (6-TG R) cells (AID 1347105); also: nearly all actives have a fitted effect of over 50% in size
Outline: as §2

[8] = qHTS of pediatric cancer cell lines to identify multiple opportunities for drug repurposing: Primary screen for control Hh wild type fibroblast cells (AID 1347106); also: nearly all actives have a fitted effect of over 55% in size; also: potency is read from the fitted curve at half-maximal effect
Outline: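 Viability after 48 h compound treatment at 37C, 500-1,000 cells/well, read as ATP luminescence with CellTiter-Glo. Primary screens used 11-point (MIPE, 0.78 nM-46 µM) or 8-point (NPC, 0.59 nM-46 µM) final concentrations; follow-up screens used 11-point dilutions.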

[9] = qHTS of pediatric cancer cell lines to identify multiple opportunities for drug repurposing: Primary screen for Rh30 cells (AID 1347107); also: nearly all actives have a fitted effect of over 75% in size; also: potency is read from the fitted curve at half-maximal effect
Outline: as §1

[10] = qHTS of pediatric cancer cell lines to identify multiple opportunities for drug repurposing: Confirmatory screen for A673 cells (AID 1347110);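 also: cells exposed to compound for 48 h before the viability read; nearly all actives have a fitted effect of over 65% in size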
Outline: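 A673 cells seeded at 500-1,000 cells/well, rested 5 h, then dosed; primary MIPE 11-point (0.78 nM to 46 µM), NPC (0.59 nM to 46 µM); confirmatory 11-point. CellTiter-Glo luminescence after 48 h.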

[11] = qHTS of pediatric cancer cell lines to identify multiple opportunities for drug repurposing: Primary screen for NB-EBc1 cells (AID 1347095); also: potency is read from the fitted curve at half-maximal effect
Outline: as §2

[12] = qHTS of pediatric cancer cell lines to identify multiple opportunities for drug repurposing: Primary screen for RD cells (AID 1347104); also: nearly all actives have a fitted effect of over 55% in size; also: potency is read from the fitted curve at half-maximal effect
Outline: as §2

[13] = qHTS of pediatric cancer cell lines to identify multiple opportunities for drug repurposing: Primary screen for BT-37 cells (AID 1347094); also: series mostly up to about 57 µM
Outline: as §2

[14] = qHTS of pediatric cancer cell lines to identify multiple opportunities for drug repurposing: Primary screen for BT-12 cells (AID 1347101); also: nearly all actives have a fitted effect of over 25% in size; also: potency is read from the fitted curve at half-maximal effect
Outline: as §1

[15] = qHTS of pediatric cancer cell lines to identify multiple opportunities for drug repurposing: Primary screen for Rh18 cells (AID 1347102); also: nearly all actives have a fitted effect of over 65% in size
Outline: as §1

[16] = qHTS of pediatric cancer cell lines to identify multiple opportunities for drug repurposing: Primary screen for Rh41 cells (AID 1347108);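 also: series mostly up to about 46 µM; luminescence drop marks cytotoxic hits; nearly all actives have a fitted effect of over 70% in size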
Outline: as §2

[17] = qHTS of pediatric cancer cell lines to identify multiple opportunities for drug repurposing: Primary screen for NB1643 cells (AID 1347099); also: potency is read from the fitted curve at half-maximal effect; nearly all actives have a fitted effect of over 50% in size
Outline: as §2

[18] = qHTS of pediatric cancer cell lines to identify multiple opportunities for drug repurposing: Confirmatory screen for NB1643 cells (AID 1347109); also: nearly all actives have a fitted effect of over 45% in size
Outline: as §1

Measured: Potency

CC[C@@H]1C=C(C)C[C@H](C)C[C@H](OC)[C@H]2O[C@@](O)(C(=O)C(=O)N3CCCC[C@@H]3C(=O)O[C@H](C(C)=C[C@@H]3CC[C@H](Cl)[C@H](OC)C3)[C@H](C)[C@@H](O)CC1=O)[C@H](C)C[C@H]2OC
inactive: [2] | [4] | [7] | [8] | [9] | [10]
active: [1] 11.8 µM | [3] 9.35 µM | [5] 11.8 µM | [6] 8.63 µM

CC=CC[C@@H](C)C(=O)[C@H]1C(=O)N[C@@H](C(C)C)C(=O)N(C)CC(=O)N(C)[C@@H](CC(C)C)C(=O)N[C@@H](C(C)C)C(=O)N(C)[C@@H](CC(C)C)C(=O)N[C@@H](C)C(=O)N[C@H](C)C(=O)N(C)[C@@H](CC(C)C)C(=O)N(C)[C@@H](CC(C)C)C(=O)N(C)[C@@H](C(C)C)C(=O)N1C
active: [3] 18.7 µM | [4] 30.4 µM
inactive: [11] | [2] | [12] | [7] | [8] | [9]

Clc1ccc(-c2nc3sccn3c2C=NOCc2ccc(Cl)c(Cl)c2)cc1
inactive: [13] | [2] | [14] | [15] | [6] | [12] | [8] | [9]

c1ccc2c(-c3cnn4cc(-c5ccc(N6CCNCC6)cc5)cnc34)ccnc2c1
inactive: [2]
active: [14] 27.3 µM | [8] 4.69 µM | [9] 18.7 µM

COc1ccc2cc(-c3nc(-c4ccc(S(C)=O)cc4)[nH]c3-c3ccncc3)ccc2c1 (stereo not given)
inactive: [2] | [3] | [15] | [6] | [12] | [8] | [9] | [16]

Cc1ccc([C@@H]2O[C@H](CO)[C@@H](O)[C@H](O)[C@@H]2O)cc1Cc1ccc(-c2ccc(F)cc2)s1
active: [3] 14.8 µM | [6] 34.3 µM
inactive: [11] | [15] | [7] | [8]

COC(=O)N[C@H](C(=O)N1CCC[C@@H]1c1ncc(-c2ccc(-c3ccc(-c4cnc([C@@H]5CCCN5C(=O)[C@@H](NC(=O)OC)C(C)C)[nH]4)cc3)cc2)[nH]1)C(C)C
inactive: [4] | [8]
active: [11] 26.4 µM | [3] 18.7 µM | [12] 33.2 µM

CS(=O)(=O)N(Cc1ccco1)CC(O)Cn1c2ccccc2c2ccccc21 (stereo not given)
inactive: [13] | [11] | [2] | [4] | [5] | [15] | [7] | [8]

O=C(O)c1c(Cl)c(Cl)c(Cl)c(Cl)c1-c1c2cc(I)c(=O)c(I)c-2oc2c(I)c(O)c(I)cc12
active: [6] 7.69 µM

O=C(Nc1ccccc1Br)N[C@@H]1CCN(c2ccc(C(F)(F)F)cn2)C1
active: [3] 18.7 µM
inactive: [2] | [8]

CC=CCC=CCCC(=O)[C@H]1O[C@@H]1C(N)=O
inactive: [13] | [2] | [4] | [15] | [12] | [7] | [8] | [9] | [16]

C[C@]12CC[C@@H]3c4ccc(O)cc4CC[C@H]3[C@H]1C[C@@H](O)[C@H]2O
inactive: [13] | [2] | [3] | [5] | [15] | [6] | [12] | [7] | [8] | [9] | [16]

Nc1ncnc2c1ncn2[C@@H]1O[C@H](CO)C[C@@H]1O
inactive: [13] | [2] | [3] | [5] | [14] | [15] | [12]
active: [6] 24.3 µM

COc1ccc2c3c1OC1C[C@@H](O)C=C[C@@]31CCN(C)C2 (stereo not given in full)
inactive: [13] | [2] | [14] | [15] | [6] | [7] | [8] | [16]

NS(=O)(=O)c1ccc(NC2=CC(=O)c3ccccc3C2=O)cc1
inactive: [2] | [7] | [8] | [9] | [16]
active: [1] 10.5 µM | [3] 11.8 µM | [4] 30.4 µM | [17] 18.7 µM | [14] 1.09 µM

O=C1NC(=O)C(=Cc2ccc3c(c2)OC(F)(F)O3)S1
inactive: [15] | [8] | [16] | [18]
active: [1] 3.32 µM

C=C1C(=O)OC2C=C(C)CCC=C(C)CCC12 (stereo not given)
active: [3] 33.2 µM | [17] 23.5 µM
inactive: [13] | [2] | [15] | [6] | [7] | [8]
